Measured values: PubChem BioAssay (NCATS)
Results filed as inconclusive are left out. Calls of active or inactive are those of the source. Unless noted, calls follow the shape of the dose curve; as a rule, active = well fitted curve in the direction sought with a large enough effect; inconclusive = small, poorly fitted or top-dose-only effect, or another doubt; inactive = no such curve, though single readings can be large; an effect the other way counts as inactive or inconclusive.

Experiments:
[1] = qHTS to identify inhibitors of the type 1 interferon - major histocompatibility complex class I in skeletal muscle: primary screen against the NCATS Mechanism Interrogation Plate v5.0 (MIPE) Libary (AID 1347411); also: nearly all actives have a fitted effect of over 65% in size; also: potency is read from the fitted curve at half-maximal effect
Summary of the method: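 Luminescence from HiBiT-tagged endogenous HLA-B*08:01 served as the MHC class I read-out. CRISPR-engineered C25cl48 human myoblasts received 4.0 ng/ml IFN-beta plus compound for 24 hrs, with an 11-point, 1:3 series topping at 46 uM final.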

[2] = molecular target: Glutathione peroxidase 1 (Homo sapiens) (UniProt P07203); test: Primary qHTS Assay for Inhibitors of Recombinant Selenoprotein Glutathione Peroxidase 1 (GPX1) (AID 1845191); also: nearly all actives have a fitted effect of over 65% in size; also: potency is read from the fitted curve at half-maximal effect
Sequence of Glutathione peroxidase 1 (Homo sapiens) (P07203 whole entry, looked up): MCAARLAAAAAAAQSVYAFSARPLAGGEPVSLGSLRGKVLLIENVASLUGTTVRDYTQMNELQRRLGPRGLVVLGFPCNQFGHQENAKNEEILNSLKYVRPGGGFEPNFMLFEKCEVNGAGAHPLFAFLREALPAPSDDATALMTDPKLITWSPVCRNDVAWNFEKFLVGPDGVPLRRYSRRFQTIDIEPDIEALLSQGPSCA
Summary of the method: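 Recombinant GPX1 (10 nM final) was preincubated with compound for 30 min at room temperature, then reacted with 1 mM GSH, 0.5 mM CHP, 0.5 mM NADPH and 100 nM glutathione reductase; NADPH fluorescence (340/450 nm) was read at 0 and 15 min.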

[3] = molecular target: Phospholipid hydroperoxide glutathione peroxidase GPX4 (Homo sapiens) (UniProt P36969); test: Primary qHTS Assay for Inhibitors of Recombinant Selenoprotein Glutathione Peroxidase 4 (GPX4) (AID 1845192); details: outcome: dose series up to 50 µM unless noted; also: nearly all actives have a fitted effect of over 65% in size; also: potency is read from the fitted curve at half-maximal effect
Sequence of Phospholipid hydroperoxide glutathione peroxidase GPX4 (Homo sapiens) (P36969 whole entry, looked up): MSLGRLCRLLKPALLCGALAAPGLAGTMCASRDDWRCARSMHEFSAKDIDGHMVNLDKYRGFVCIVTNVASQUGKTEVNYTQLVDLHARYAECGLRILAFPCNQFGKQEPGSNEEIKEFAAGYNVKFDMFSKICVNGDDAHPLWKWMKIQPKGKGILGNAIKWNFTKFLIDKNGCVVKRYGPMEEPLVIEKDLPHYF
Summary of the method: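 GR-coupled readout: 100 nM GR, 1 mM GSH, 0.5 mM NADPH; NADPH fluorescence (ex 340/em 450 nm) read at t=0 and after 15 min RT. GPX4 200 nM, preincubated 30 min with compound; substrate 0.5 mM CHP.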

[4] = qHTS drug screen for cell cycle checkpoint inhibitors in PARPi-resistant BRCA-mutant ovarian cancer cell lines. (AID 1963452; calls by dose curve; also: potency is read from the fitted curve at half-maximal effect); details: PEO1/OlaR viability, CellTiter-Glo luminescence, 96 h; for Z-AUC: stronger effect = lower value
Summary of the method: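 PEO1, PEO4 and PEO1/OlaR ovarian cancer cells, 600 per well, exposed 96 h at 37C to a dilution series. Viability read by CellTiter-Glo luminescence, normalized to DMSO and empty wells; activity summarized as Z-AUC.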

[5] = Primary qHTS for inhibitors of nuclear receptor binding SET domain protein 2 (NSD2) in an RCH-ACV wild type WT cells (2C) (AID 1645877); also: nearly all actives have a fitted effect of over 70% in size; also: potency is read from the fitted curve at half-maximal effect
[6] = NCATS anti-infectives library activity on HEK293 viability as a counter-qHTS vs the C. elegans viability qHTS (AID 1745854);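 also: HEK293 cells exposed to compounds for 24 hr before the viability read; % is scaled to controls: 0 for no effect and ±100 for the full control effect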
Summary of the method: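 Compounds were acoustically plated (several concentrations, 1:5, final up to 41.7 uM), then 1500 HEK293 cells added per well and incubated 24 hr at 37C, 5% CO2. CellTiter-Glo was added and luminescence read after 10 min.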

[7] = measured here: PEO1 parental Z-AUC

| SMILES | Potency [1] | Potency [2] | Potency [3] | Potency [4] | Z-AUC [4, 7] | Z-AUC ([4]; measured here: PEO4 Z-AUC) | Potency [5] | Z-AUC [4] | Potency [6] |
| --- | --- | --- | --- | --- | --- | --- | --- | --- | --- |
| CNS(=O)(=O)Nc1nccc(Cc2c(C)c3ccc(Oc4ncccn4)cc3oc2=O)c1F | inactive | inactive | inactive | 2.75 µM (active) | -1.08 | -1.84 | – | – | – |
| N[C@@H]1CN(c2c(F)cc3c(=O)c(C(=O)O)cn([C@@H]4C[C@@H]4F)c3c2Cl)CC12CC2 | inactive | inactive | – | – | 0.374 | 0.877 | inactive | 0.751 (inactive) | – |
| Cc1[nH]nc2ncc(C(=O)N3CCC[C@H]3c3ccc(Cl)cc3)cc12 | inactive | inactive | – | – | 0.0336 | -0.0502 | 0.296 µM (active) | -0.0587 (inactive) | – |
| CC(=O)N1CCC(Nc2cc(C(=O)NC[C@H](O)CN3CCc4ccccc4C3)ncn2)CC1 | inactive | inactive | inactive | – | 0.224 | 0.188 | – | 0.665 (inactive) | – |
| COC(=O)C1=C(C)NC(c2ncc(F)cc2F)=N[C@@H]1c1ccc(F)cc1Cl | 16.5 µM (active) | inactive | inactive | – | 1.02 | 0.861 | 18.6 µM (active) | 1.3 (inactive) | – |
| Nc1nc(OC(c2ccc(-c3cccc(F)c3)cc2)C(F)(F)F)cc(-c2ccc(C[C@H](N)C(=O)O)cc2)n1 (stereo partly specified) | inactive | inactive | inactive | – | -0.615 | -0.247 | – | -0.825 (inactive) | – |
| C=CC(=O)Nc1cc(N2CCN(CC)CC2)ccc1Nc1cc(N(C)C(=O)Nc2c(Cl)c(OC)cc(OC)c2Cl)ncn1 | inactive | inactive | inactive | – | 0.686 | 0.736 | – | 1.02 (inactive) | – |
| Cc1nc(C)c(CN2CCN(C(c3ccc(F)cc3)c3ccc(F)cc3)CC2)nc1C | inactive | inactive | inactive | – | 0.777 | 1.05 | – | -0.108 (inactive) | – |
| CC(C)(CO)n1cc(C(=O)c2cncc(NC(=O)Cc3ccc(Cl)cn3)c2)c2cnc(N)nc21 | inactive | inactive | inactive | – | 0.879 | 0.771 | – | -0.173 (inactive) | – |
| Cc1ccc(NC(=O)[C@H]2CCCN(C(=O)c3c(C)cccc3F)[C@H]2c2ccc(NC3CCCC3)cc2)cc1C(F)(F)F | inactive | inactive | – | – | 0.0404 | -0.339 | inactive | -0.612 (inactive) | – |
| Nc1ncc(C(=O)NC2CN(C(=O)C3CC3)C2)c2ccc(-c3cccc(F)c3)nc12 | inactive | inactive | inactive | – | 0.799 | 0.359 | – | 1.21 (inactive) | – |
| Cc1nc2cccc(N)c2c(=O)n1C1CCC(=O)NC1=O (stereo unspecified) | inactive | inactive | inactive | – | 1.14 | 1.38 | – | 1.24 (inactive) | – |
| CC(C)C[C@H](NC(=O)[C@H](Cc1ccccc1)NC(=O)OCc1ccccc1)C(=O)C=O | inactive | inactive | inactive | – | 0.57 | 0.338 | – | 0.592 (inactive) | – |
| CC(=O)N[C@H]1CSSC[C@@H](C(N)=O)NC(=O)[C@H](C(C)C)NC(=O)[C@H](C)NC(=O)[C@H](Cc2cnc[nH]2)NC1=O | inactive | inactive | inactive | – | -0.625 | -0.422 | inactive | -0.0315 (inactive) | – |
| NS(=O)(=O)Oc1ccc2c3c(c(=O)oc2c1)CCCCC3 | inactive | 4.09 µM (active) | 18 µM (active) | – | 0.12 | -0.024 | – | 0.451 (inactive) | – |
| C=CC(=O)N1C[C@H](Nc2ncnc3[nH]ccc23)CC[C@@H]1C | inactive | – | inactive | – | -0.501 | -0.666 | inactive | -0.649 (inactive) | – |
| Cn1nccc1Nc1nccc(-c2cc3c(s2)C(C)(C)N(CCN2CCOCC2)C3=O)n1 | inactive | inactive | inactive | – | -0.829 | -0.419 | – | -1.65 (inactive) | – |
| Nc1cccc2c1CN([C@H]1CCC(=O)NC1=O)C2=O | inactive | inactive | inactive | – | 0.928 | 1.07 | – | 0.0993 (inactive) | inactive |
| CN(CCOc1ccc(-c2ccc3c(c2)OCO3)cc1C(C)(C)C)CC(=O)O | inactive | – | inactive | – | 1.02 | 1.29 | 20.9 µM (active) | 0.446 (inactive) | – |
| CCOc1ccc(-n2c([C@@H](C)N(Cc3cccnc3)C(=O)Cc3ccc(F)c(C(F)(F)F)c3)nc3ncccc3c2=O)cc1 | inactive | inactive | inactive | – | 1.42 | 1.34 | 18.6 µM (active) | 1.64 (inactive) | – |
| O=C(Cc1ccccc1)Nc1nnc(CCSCCc2nnc(NC(=O)Cc3ccccc3)s2)s1 | inactive | inactive | inactive | – | 1.23 | 1.41 | – | 1.43 (inactive) | inactive |
